# Only a selection was taken, and the strongest signals are over-represented in it overall.
# B1: CTLY 1 (Homo sapiens), Q6ZS10 (protein)
# chain: AITCPEGWLPFEGKCYYFSPSTKSWDEARMFCQENYSHLVIINSFAEHNFVAKAHGSPRVYWLGLNDRAQEGDWRWLDGSPVTLSFWEPEEPNNIHDEDCATMNKGGTWNDLSCYKTTYWICERKGLNDIFEAQKIEWHE
# Legend:
# Experiment in all cases: glycan array binding signal (z-score within array); higher = stronger binding
# Details in all cases: glycan notation: IUPAC condensed, linker removed
# [1] = molecular target: Fuc(a1-2)Gal(b1-3)GalNAc(a1-3)[Fuc(a1-2)]Gal(b1-4)GlcNAc
# Summary of the method: (§1)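 Glycan array binding is given as a within-array Z-score, which can be read as non-binding when negative. The arrays, 3228 of them, came from the Consortium for Functional Glycomics database and were retained only where the protein sequence was available. Z-scores were averaged across arrays of the same protein sequence at different concentrations or buffers and across linkers.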
# [2] = molecular target: Fuc(a1-2)Gal(b1-3)GlcNAc(b1-3)Gal(b1-4)Glc
# Summary of the method: as §1
# [3] = molecular target: Fuc(a1-2)Gal(b1-3)GlcNAc(b1-3)[Fuc(a1-3)[Gal(b1-4)]GlcNAc(b1-6)]Gal(b1-4)Glc
# Summary of the method: as §1
# [4] = molecular target: Fuc(a1-2)Gal(b1-4)[Fuc(a1-3)]GlcNAc(b1-3)Gal(b1-4)[Fuc(a1-3)]GlcNAc(b1-3)Gal(b1-4)[Fuc(a1-3)]GlcNAc
# Summary of the method: as §1
# [5] = molecular target: Fuc(a1-2)[Gal(a1-3)]Gal(b1-4)GlcNAc(b1-2)Man(a1-3)[Fuc(a1-2)[Gal(a1-3)]Gal(b1-4)GlcNAc(b1-2)Man(a1-6)]Man(b1-4)GlcNAc(b1-4)GlcNAc
# Summary of the method: as §1
# [6] = molecular target: Fuc(a1-2)[Gal(a1-3)]Gal(b1-4)[Fuc(a1-3)]GlcNAc
# Summary of the method: as §1
# [7] = molecular target: Fuc(a1-2)[GalNAc(a1-3)]Gal(b1-4)[Fuc(a1-3)]GlcNAc
# Summary of the method: as §1
# [8] = molecular target: Fuc(a1-3)[Gal(b1-4)]GlcNAc(b1-4)Gal(b1-4)[Fuc(a1-3)]GlcNAc
# Summary of the method: as §1
# [9] = molecular target: Fuc(a1-3)[Gal(b1-4)]GlcNAc(b1-6)[Gal(b1-3)GlcNAc(b1-3)]Gal(b1-4)Glc
# Summary of the method: as §1
# [10] = molecular target: Fuc(a1-3)[GalNAc(b1-4)]GlcNAc
# Summary of the method: as §1
# Fuc(a1-4)GlcNAc = molecular target: Fuc(a1-4)GlcNAc
# Summary of the method: as §1
# Gal(b1-4)Glc6S = molecular target: Gal(b1-4)Glc6S
# Summary of the method: as §1
# [11] = molecular target: Gal(b1-4)GlcNAc(b1-2)Man(a1-3)[Gal(b1-4)GlcNAc(b1-2)Man(a1-6)]Man(b1-4)GlcNAc(b1-4)GlcNAc
# Summary of the method: as §1
# [12] = molecular target: Gal(b1-4)GlcNAc(b1-2)Man(a1-6)Man(b1-4)GlcNAc(b1-4)GlcNAc
# Summary of the method: as §1
# [13] = molecular target: Gal(b1-4)GlcNAc(b1-3)[Gal(b1-4)GlcNAc(b1-6)]GalNAc
# Summary of the method: as §1
# [14] = molecular target: Gal(b1-4)GlcNAc(b1-6)GalNAc
# Summary of the method: as §1
# [15] = molecular target: Gal3S(b1-3)[Fuc(a1-4)]GlcNAc
# Summary of the method: as §1
# [16] = molecular target: GalNAc(b1-3)Gal(a1-4)Gal(b1-4)GlcNAc
# Summary of the method: as §1
# Glc(b1-4)Glc = molecular target: Glc(b1-4)Glc
# Summary of the method: as §1
# [17] = molecular target: GlcNAc(b1-3)Gal(b1-4)GlcNAc
# Summary of the method: as §1
# [18] = molecular target: GlcNAc(b1-3)[GlcNAc(b1-6)]GalNAc
# Summary of the method: as §1
# [19] = molecular target: GlcNAc(b1-4)Gal(b1-4)GlcNAc
# Summary of the method: as §1
# [20] = molecular target: GlcNAc(b1-4)[GlcNAc(b1-6)]GalNAc
# Summary of the method: as §1
# Kdn(a2-6)Gal(b1-4)GlcNAc = molecular target: Kdn(a2-6)Gal(b1-4)GlcNAc
# Summary of the method: as §1
# [21] = molecular target: Man(a1-2)Man(a1-2)Man(a1-3)Man
# Summary of the method: as §1
# [22] = molecular target: Man(a1-2)Man(a1-2)Man(a1-6)[Man(a1-3)]Man
# Summary of the method: as §1
# Man(a1-2)Man(a1-3)Man = molecular target: Man(a1-2)Man(a1-3)Man
# Summary of the method: as §1
# [23] = molecular target: Man(a1-2)Man(a1-3)[Man(a1-2)Man(a1-6)]Man
# Summary of the method: as §1
# [24] = molecular target: Man(a1-2)Man(a1-3)[Man(a1-2)Man(a1-6)]Man(a1-6)[Man(a1-2)Man(a1-2)Man(a1-3)]Man
# Summary of the method: as §1
# [25] = molecular target: Man(a1-2)Man(a1-6)[Man(a1-3)]Man(a1-6)[Man(a1-2)Man(a1-2)Man(a1-3)]Man
# Summary of the method: as §1
# [26] = molecular target: Man(a1-2)Man(a1-6)[Man(a1-3)]Man(a1-6)[Man(a1-2)Man(a1-2)Man(a1-3)]Man(b1-4)GlcNAc(b1-4)GlcNAc
# Summary of the method: as §1
# Man(a1-6)Man = molecular target: Man(a1-6)Man
# Summary of the method: as §1
# Man(b1-4)GlcNAc = molecular target: Man(b1-4)GlcNAc
# Summary of the method: as §1
# Neu5Ac(a2-3)Gal = molecular target: Neu5Ac(a2-3)Gal
# Summary of the method: as §1
# [27] = molecular target: Neu5Ac(a2-3)Gal(b1-3)GalNAc(b1-4)[Neu5Ac(a2-3)]Gal(b1-4)Glc
# Summary of the method: as §1
# [28] = molecular target: Neu5Ac(a2-3)Gal(b1-3)GlcNAc(b1-3)Gal(b1-4)GlcNAc
# Summary of the method: as §1
# [29] = molecular target: Neu5Ac(a2-3)Gal(b1-3)GlcNAc(b1-3)GalNAc
# Summary of the method: as §1
# [30] = molecular target: Neu5Ac(a2-3)Gal(b1-4)GlcNAc(b1-3)Gal(b1-4)[Fuc(a1-3)]GlcNAc
# Summary of the method: as §1
# [31] = molecular target: Neu5Ac(a2-3)Gal(b1-4)[Fuc(a1-3)]GlcNAc(b1-3)Gal(b1-4)[Fuc(a1-3)]GlcNAc(b1-3)Gal(b1-4)[Fuc(a1-3)]GlcNAc
# Summary of the method: as §1
# Neu5Ac(a2-6)Gal = molecular target: Neu5Ac(a2-6)Gal
# Summary of the method: as §1
# [32] = molecular target: Neu5Ac(a2-6)Gal(b1-4)GlcNAc(b1-3)GalNAc
# Summary of the method: as §1
# Neu5Ac(a2-6)GalNAc = molecular target: Neu5Ac(a2-6)GalNAc
# Summary of the method: as §1
# [33] = molecular target: Neu5Ac(a2-8)Neu5Ac(a2-3)Gal(b1-4)Glc
# Summary of the method: as §1
binder,measurement,setting,value
B1,glycan array binding signal (z-score),[1],-0.207
same,glycan array binding signal (z-score),[2],-0.241
same,glycan array binding signal (z-score),[3],-0.239
same,glycan array binding signal (z-score),[4],4.81
same,glycan array binding signal (z-score),[5],-0.174
same,glycan array binding signal (z-score),[6],-0.207
same,glycan array binding signal (z-score),[7],5.5
same,glycan array binding signal (z-score),[8],0.526
same,glycan array binding signal (z-score),[9],-0.219
same,glycan array binding signal (z-score),[10],-0.188
same,glycan array binding signal (z-score),Fuc(a1-4)GlcNAc,-0.24
same,glycan array binding signal (z-score),Gal(b1-4)Glc6S,-0.248
same,glycan array binding signal (z-score),[11],-0.242
same,glycan array binding signal (z-score),[12],-0.226
same,glycan array binding signal (z-score),[13],-0.246
same,glycan array binding signal (z-score),[14],-0.23
same,glycan array binding signal (z-score),[15],1.29
same,glycan array binding signal (z-score),[16],-0.243
same,glycan array binding signal (z-score),Glc(b1-4)Glc,-0.243
same,glycan array binding signal (z-score),[17],-0.237
same,glycan array binding signal (z-score),[18],-0.066
same,glycan array binding signal (z-score),[19],-0.212
same,glycan array binding signal (z-score),[20],0.086
same,glycan array binding signal (z-score),Kdn(a2-6)Gal(b1-4)GlcNAc,-0.232
same,glycan array binding signal (z-score),[21],6.07
same,glycan array binding signal (z-score),[22],10.1
same,glycan array binding signal (z-score),Man(a1-2)Man(a1-3)Man,1.1
same,glycan array binding signal (z-score),[23],4.5
same,glycan array binding signal (z-score),[24],8.68
same,glycan array binding signal (z-score),[25],4.81
same,glycan array binding signal (z-score),[26],0.475
same,glycan array binding signal (z-score),Man(a1-6)Man,-0.228
same,glycan array binding signal (z-score),Man(b1-4)GlcNAc,-0.239
same,glycan array binding signal (z-score),Neu5Ac(a2-3)Gal,-0.238
same,glycan array binding signal (z-score),[27],-0.231
same,glycan array binding signal (z-score),[28],-0.235
same,glycan array binding signal (z-score),[29],-0.237
same,glycan array binding signal (z-score),[30],-0.238
same,glycan array binding signal (z-score),[31],1.04
same,glycan array binding signal (z-score),Neu5Ac(a2-6)Gal,-0.253
same,glycan array binding signal (z-score),[32],-0.235
same,glycan array binding signal (z-score),Neu5Ac(a2-6)GalNAc,-0.248
same,glycan array binding signal (z-score),[33],-0.252
